Measurements taken from PubChem BioAssay AID1159580 (chemical genetic matrix, 2015).
Where “and” joins values, the source holds several entries; their conditions need not be identical. Identical values can stand only once. In all, about 5,500 compounds went through this assay and about 2,000 (36%) were called active. About 18% were inconclusive and are not listed. No stated cut-off is given here; in the data, active means normalized growth mostly below about 0.91 (no sharp cut-off); inconclusive means no clear call, values can overlap the other calls; inactive means mostly above about 0.92. The list shows a part of the results.

Assay: chemical genetic growth profiling, strain panel (AID 1159580);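 further: tested at 20 µM; growth read once vehicle control cultures reached saturation at 30 °C; 1 = growth at the plate median or of vehicle wells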
Conditions: S. cerevisiae deletion strains, growth OD

Measured: normalized growth

NC(=O)c1cccc(N)c1
inactive: locus YAL013W, strain DEP1, stronger effect = lower value 1 and 1.01 | locus YAL021C, strain ccr4, stronger effect = lower value 0.979 | locus YAL026C, strain drs2, stronger effect = lower value 0.97 | locus YAL030W, strain snc1, stronger effect = lower value 0.992 | locus YAL040C, strain CLN3, stronger effect = lower value 1 | locus YBL061C, strain skt5, stronger effect = lower value 0.977 | locus YBR009C, strain hhf1, stronger effect = lower value 0.998 | locus YBR021W, strain FUR4, stronger effect = lower value 0.968 | locus YBR023C, strain chs3, stronger effect = lower value 0.981 | locus YBR171W, strain sec66, stronger effect = lower value 0.962 | locus YBR229C, strain ROT2, stronger effect = lower value 1 | locus YBR231C, strain swc5, stronger effect = lower value 0.967 | locus YBR279W, strain paf1, stronger effect = lower value 0.99 | locus YCL011C, strain gbp2, stronger effect = lower value 0.957 | locus YCL016C, strain dcc1, stronger effect = lower value 0.988 | locus YCL029C, strain bik1, stronger effect = lower value 1 | locus YCL061C, strain MRC1 (second series), stronger effect = lower value 1 | locus YCL069W, strain vba3, stronger effect = lower value 0.962 | locus YCR088W, strain abp1, stronger effect = lower value 0.972 | locus YDL005C, strain med2, stronger effect = lower value 0.969 | locus YDL035C, strain GPR1, stronger effect = lower value 1 | locus YDL040C, strain nat1, stronger effect = lower value 0.988 | locus YDL074C, strain BRE1, stronger effect = lower value 1.01 | locus YDL101C, strain DUN1, stronger effect = lower value 1.01 | locus YDL134C, strain PPH21, stronger effect = lower value 0.999 | locus YDL185W, strain tfp1, stronger effect = lower value 1.01 | locus YDL192W, strain arf1, stronger effect = lower value 0.999 | locus YDR001C, strain nth1, stronger effect = lower value 0.979 | locus YDR069C, strain doa4, stronger effect = lower value 0.966 | locus YDR101C, strain arx1, stronger effect = lower value 0.987 | locus YDR137W, strain rgp1, stronger effect = lower value 0.976 | locus YDR150W, strain NUM1, stronger effect = lower value 1.01 | locus YDR159W, strain sac3, stronger effect = lower value 0.965 | locus YDR162C, strain NBP2, stronger effect = lower value 1 | locus YDR195W, strain ref2 0.958 | locus YDR297W, strain sur2, stronger effect = lower value 0.98 | locus YDR318W, strain mcm21, stronger effect = lower value 0.985 | locus YDR334W, strain swr1, stronger effect = lower value 0.96 | locus YDR335W, strain msn5, stronger effect = lower value 0.97 | locus YDR363W, strain ESC2, stronger effect = lower value 1 | locus YDR388W, stronger effect = lower value 0.993 | locus YDR392W, strain spt3, stronger effect = lower value 0.965 | locus YDR502C, strain sam2, stronger effect = lower value 1.01 | locus YEL003W, strain gim4, stronger effect = lower value 0.979 | locus YEL037C, strain rad23, stronger effect = lower value 0.969 | locus YEL061C, strain CIN8 (second series), stronger effect = lower value 0.954 | locus YEL061C, strain CIN8, stronger effect = lower value 1.01 | locus YER002W, strain NOP16, stronger effect = lower value 1.02 | locus YER015W, strain faa2, stronger effect = lower value 0.983 | locus YER016W, strain bim1, stronger effect = lower value 0.977 | locus YER110C, stronger effect = lower value 0.996 | locus YER111C, strain swi4, stronger effect = lower value 0.966 | locus YER155C, strain BEM2 (second series), stronger effect = lower value 0.965 | locus YER155C, strain BEM2, stronger effect = lower value 0.99 | locus YER167W, strain BCK2, stronger effect = lower value 1 | locus YFR010W, strain ubp6, stronger effect = lower value 0.968 | locus YGL078C, strain dbp3, stronger effect = lower value 1 | locus YGL086W, strain mad1, stronger effect = lower value 0.988 | locus YGL167C, strain pmr1, stronger effect = lower value 0.981 | locus YGL173C, strain kem1, stronger effect = lower value 0.984 | locus YGL227W, strain vid30, stronger effect = lower value 0.966 | locus YGL240W, strain doc1, stronger effect = lower value 0.969 | locus YGL248W, strain PDE1, stronger effect = lower value 1 | locus YGL253W, strain hxk2, stronger effect = lower value 0.963 | locus YGR078C, strain PAC10, stronger effect = lower value 1 and 1.05 | locus YGR135W, strain pre9, stronger effect = lower value 0.986 | locus YGR229C, strain SMI1, stronger effect = lower value 1.01 | locus YGR252W, strain gcn5, stronger effect = lower value 0.978 | locus YHR013C, strain ard1, stronger effect = lower value 0.972 | locus YHR027C, strain rpn1, stronger effect = lower value 0.974 | locus YHR030C, strain SLT2, stronger effect = lower value 1.01 | locus YHR079C, strain IRE1 (second series), stronger effect = lower value 0.994 | locus YHR094C, strain hxt1, stronger effect = lower value 0.998 | locus YHR129C, strain ARP1, stronger effect = lower value 1 | locus YHR142W, strain chs7, stronger effect = lower value 0.968 | locus YHR200W, strain rpn10, stronger effect = lower value 0.993 | locus YIL066C, strain RNR3, stronger effect = lower value 1 | locus YIL073C, strain SPO22, stronger effect = lower value 1.02 | locus YIL125W, strain kgd1, stronger effect = lower value 0.996 | locus YIR030C, strain dcg1, stronger effect = lower value 0.996 | locus YJL092W, strain hpr5, stronger effect = lower value 0.954 | locus YJL095W, strain BCK1 (second series), stronger effect = lower value 0.979 | locus YJL095W, strain BCK1, stronger effect = lower value 1 | locus YJL115W, strain asf1, stronger effect = lower value 0.966 | locus YJL129C, strain trk1, stronger effect = lower value 0.965 | locus YJL134W, strain LCB3, stronger effect = lower value 1 | locus YJL154C, strain vps35, stronger effect = lower value 0.979 | locus YJL164C, strain tpk1, stronger effect = lower value 1 | locus YJL166W, strain qcr8, stronger effect = lower value 1.01 | locus YJL168C, strain set2, stronger effect = lower value 0.99 | locus YJL187C, strain SWE1 (second series), stronger effect = lower value 1.01 | locus YJL187C, strain SWE1, stronger effect = lower value 0.968
